Data from PubChem BioAssay (NCATS).
Records with an inconclusive call do not appear. Entries that show only a call come without a potency. Active and inactive are the calls of the source. Calls come from the whole dose curve; as a rule, active = well fitted inhibition curve with a large enough effect; inconclusive = small, poorly fitted or top-dose-only effect; inactive = flat fitted curve, though single readings scatter.

Assay: P-glycoprotein substrates identified in KB-8-5-11 adenocarcinoma cell line, qHTS therapeutic library screen (AID 1346987); note: nearly all actives have a fitted effect of over 65% in size
Conditions: KB-8-5-11 (P-gp overexpressing) viability, CellTiter-Glo, 72 h; series mostly up to 44.5 µM
Procedure, shortened: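 Human cervical adenocarcinoma KB-8-5-11 cells, selected in colchicine to over-express P-gp and assayed without it, were exposed for 72 h to titrated compounds. An ATP-based luminescent viability signal gave AC50.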

SMILES	Potency	outcome
CN(C)C(=O)C(O)C(Cc1ccccc1)NC(=O)c1cc2cc(Cl)ccc2[nH]1 (stereo unspecified)	inactive	
C=CC1(C)CC=C2C(CCC3C(C)(C(=O)O)CCCC23C)C1 (stereo unspecified)	inactive	
Cc1nc2cc(-c3cc(F)cc(C#N)c3)ccc2s1	inactive	
CC1(C)CCC[C@]2(C)C1CC=C(CO)[C@H]2CC/C(=C/CO)CO (stereo partly specified)	inactive	
CC(=O)OC1CC(C(C)(C)O)OC2CCC3(C)OC4=C(C(=O)C=C5C(C)C(OC(C)=O)C6(C)C(C)OC546)C(O)C3C12C (stereo unspecified)	inactive	
COC(=O)C1=CO[C@@H](O[C@@H]2O[C@H](CO)[C@@H](O)[C@H](O)[C@H]2O)[C@@H]2[C@@H](C(=O)O)CC[C@H]12	inactive	
O=C(NC1CCN(CC(F)(F)F)CC1)c1ccc(-c2cccc(F)c2)nc1	inactive	
C=CC(C)(CC/C=C(\C)C(=O)OC)OC1OC(COC(=O)CC(C)(O)CC(=O)O)C(O)C(O)C1O (stereo unspecified)	inactive	
COC(=O)[C@]1(C)CCC[C@@]2(C)[C@@H]3CC[C@@H]4C[C@@]3(CC[C@@H]21)C[C@H]4C(=O)O	inactive	
CC(C)=CCC[C@](C)(O[C@@H]1O[C@H](CO)[C@@H](O)[C@H](O)[C@H]1O)[C@H]1CC[C@]2(C)[C@@H]1[C@H](O)CC1[C@@]3(C)CC[C@H](O)C(C)(C)C3[C@@H](O[C@@H]3O[C@H](CO)[C@@H](O)[C@H](O)[C@H]3O[C@@H]3O[C@@H](C)[C@H](O)[C@@H](O)[C@H]3O)C[C@]12C (stereo partly specified)		inactive [at 9.29 µM]
C[C@]12CCC[C@](C)(C(=O)O)C1CCC13CC(CO)C(CCC12)C3 (stereo partly specified)	inactive	
